The list is not random: actives were taken first. Their share in the collection is about 1.1%.
COUP-TFII inh: NR2F2 transcriptional activity inhibitors, primary screen, cell-based, luciferase reporter, HEK293T, luminescence; inhibition, % at 8.6 µM; AID 686940, 2013; 0.7% of 370,000 active; COUP transcription factor 2 (Homo sapiens), P24468; HEK293T NGFI-A luciferase reporter;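 active means inhibition above a per-plate cutoff, mean inhibition of test wells between control levels plus 3 SD, cut at about 38% in these data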;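 further: cells cotransfected with COUP-TFII expression vector driving the NGFI-A reporter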
GalR3 antag: GalR3 antagonists in HEK293 cells, primary screen, cell-based, fluorescence readout. AID 651719, 2012. inhibition, % at 3 µM. HEK293 GalR3-CNG cAMP membrane potential fluorescence; galR3 body fused to GalR1 C-terminus. 0.44% of 360,000 active. Galanin receptor type 3 (Homo sapiens), O60755;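 active means inhibition above the screen-wide average plus 3 SD, cut at about 13% in these data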;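 further: forskolin and galanin both at EC90 stimulate the cells; cAMP rise reported by CNG channel membrane potential dye signal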
NCOA1 inh: SRC1 coactivator transcriptional activity inhibitors, primary screen, cell-based, luminescence; inhibition, % at 3.6 µM; Nuclear receptor coactivator 1 (Homo sapiens), Q15788; 0.12% of 360,000 active; HEK293 GAL4-SRC1 luciferase reporter; AID 588354, 2011;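 active means inhibition above the campaign mean plus 3 SD, with each screening campaign given its own cutoff, cut at about 60% in these data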
SRC3 inh: SRC3 coactivator transcriptional activity inhibitors, primary screen, cell-based, luminescence; HEK293 GAL4-SRC3 luciferase reporter; inhibition, % at 3.6 µM; Nuclear receptor coactivator 3 (Homo sapiens), Q9Y6Q9; AID 588352, 2011; 0.17% of 360,000 active;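 active means inhibition above a per-campaign cutoff, the mean of all compounds plus 3 SD, cut at about 60% in these data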;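 further: higher means less SRC3-driven luciferase light from the GAL4 reporter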
Target sequence (Q9Y6Q9 whole entry, looked up, the tested form may be a part): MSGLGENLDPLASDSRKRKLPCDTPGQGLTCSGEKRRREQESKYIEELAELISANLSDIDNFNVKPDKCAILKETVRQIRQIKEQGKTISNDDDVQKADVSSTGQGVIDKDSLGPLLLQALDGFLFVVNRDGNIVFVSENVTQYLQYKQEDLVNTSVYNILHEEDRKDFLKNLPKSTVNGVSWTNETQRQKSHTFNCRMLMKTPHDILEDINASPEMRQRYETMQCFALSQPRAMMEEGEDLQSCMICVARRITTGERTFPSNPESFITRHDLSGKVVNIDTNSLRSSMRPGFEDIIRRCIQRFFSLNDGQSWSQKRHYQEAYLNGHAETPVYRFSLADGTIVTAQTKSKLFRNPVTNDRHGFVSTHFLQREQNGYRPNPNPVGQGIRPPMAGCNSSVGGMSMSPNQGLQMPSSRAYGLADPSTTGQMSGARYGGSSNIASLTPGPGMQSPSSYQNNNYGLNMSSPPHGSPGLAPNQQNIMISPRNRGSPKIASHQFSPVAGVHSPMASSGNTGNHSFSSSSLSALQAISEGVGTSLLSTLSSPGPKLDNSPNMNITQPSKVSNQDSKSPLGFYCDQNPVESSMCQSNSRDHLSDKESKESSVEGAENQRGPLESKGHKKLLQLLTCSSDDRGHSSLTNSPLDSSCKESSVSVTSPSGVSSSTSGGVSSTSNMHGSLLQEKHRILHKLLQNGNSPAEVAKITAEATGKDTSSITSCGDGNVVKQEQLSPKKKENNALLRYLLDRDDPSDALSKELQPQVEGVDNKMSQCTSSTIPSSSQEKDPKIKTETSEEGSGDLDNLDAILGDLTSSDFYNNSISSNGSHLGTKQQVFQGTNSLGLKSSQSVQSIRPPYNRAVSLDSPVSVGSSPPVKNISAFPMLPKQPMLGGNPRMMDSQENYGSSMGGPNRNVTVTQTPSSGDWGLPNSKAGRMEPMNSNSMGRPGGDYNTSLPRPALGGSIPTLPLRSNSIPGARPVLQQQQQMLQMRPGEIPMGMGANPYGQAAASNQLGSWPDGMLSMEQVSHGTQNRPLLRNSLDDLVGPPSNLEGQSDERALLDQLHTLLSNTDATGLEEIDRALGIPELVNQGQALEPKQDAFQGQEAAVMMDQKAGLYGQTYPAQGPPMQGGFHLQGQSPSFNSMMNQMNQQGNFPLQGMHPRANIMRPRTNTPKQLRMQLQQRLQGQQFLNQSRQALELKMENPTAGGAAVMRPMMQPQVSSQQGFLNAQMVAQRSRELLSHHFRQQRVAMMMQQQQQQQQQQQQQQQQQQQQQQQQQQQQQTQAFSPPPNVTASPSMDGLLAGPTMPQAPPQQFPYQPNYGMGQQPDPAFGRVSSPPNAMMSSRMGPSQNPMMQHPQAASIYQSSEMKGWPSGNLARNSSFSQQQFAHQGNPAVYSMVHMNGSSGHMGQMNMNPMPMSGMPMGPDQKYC
LRH-1 inv ag: LRH-1 (NR5A2) inverse agonists, primary screen, cell-based, luminescence, HEK293T, StAR-luciferase reporter | Nuclear receptor subfamily 5 group A member 2 (Homo sapiens), O00482 | LRH-1 transfected, 24 h | inhibition, % at 3.6 µM | 0.13% of 360,000 active | AID 602396, 2012;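 active means inhibition above the mean inhibition of all tested compounds plus 3 SD, cut at about 73% in these data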
SRC2 inh: inhibition of GAL4-SRC2 driven luciferase reporter, primary screen, SRC2 inhibitor project, cell-based, luminescence. Nuclear receptor coactivator 2 (Homo sapiens), Q15596. AID 651957, 2012. inhibition, % at 9 µM. HEK293 GAL4-SRC2 luciferase reporter. 0.17% of 370,000 active;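 active means inhibition above the mean inhibition of all tested compounds plus 3 SD, set per campaign, cut at about 52% in these data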
Gal4-VP16 ctr: Gal4-VP16 luciferase reporter inhibitors, counter-screen for COUP-TFII antagonist project, cell-based, luminescence, HEK293; 25% of 2,500 active; shares compounds with COUP-TFII inh; inhibition, % at 8.5 µM; in the data active means inhibition above about 13%
COUP-TFII conf: NR2F2 transcriptional activity inhibitors, confirmation, cell-based, luciferase reporter, HEK293, triplicate; shares compounds with COUP-TFII inh; HEK293 NGFI-A luciferase reporter, luminescence; inhibition, % at 8.5 µM; 45% of 2,500 active; AID 687008, 2013;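 active means mean inhibition over three repeats above a set limit taken from the earlier primary screen, cut at about 38% in these data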
Each line names hits and unclear results; the compound was inactive in the other large screens (follow-up assays come after a bar, where shown).

COCCn1c(C)cc(C(=O)COC(=O)c2ccccc2Br)c1C	COUP-TFII inh 87, NCOA1 inh 81, SRC3 inh 81, LRH-1 inv ag 78, SRC2 inh 74 | Gal4-VP16 ctr 72 | COUP-TFII conf 95
CN(C)S(=O)(=O)c1ccc(C(=O)NC2CCCc3ccccc32)cc1 (configuration not stated)	COUP-TFII inh 63 | Gal4-VP16 ctr inactive | COUP-TFII conf inactive
CCSc1ccc(-c2ccc(C)cc2)nn1	none
O=S(=O)(CC1NCc2ccccc21)NCc1ccc(F)cc1 (configuration not stated)	none (no result: GalR3 antag, NCOA1 inh, SRC3 inh, LRH-1 inv ag)
COc1cccc(CNc2nc(NCC3CC3)nc3ccsc23)c1OC	COUP-TFII inh 58.5 | Gal4-VP16 ctr inactive | COUP-TFII conf inactive
Nc1nc(NCc2ccco2)nc(N2CCCCCC2)c1[N+](=O)[O-]	COUP-TFII inh 47.7 | Gal4-VP16 ctr inactive | COUP-TFII conf inactive
COC(=O)[C@@H](C)NC(=O)C(Cc1ccc2c(c1)OCO2)NC(C)=O (some centres not stated)	none (no result: GalR3 antag, NCOA1 inh, SRC3 inh, LRH-1 inv ag)
O=C(Nc1nc2cc3c(cc2s1)OCO3)C1=COCCO1	COUP-TFII inh 54 (no result: GalR3 antag) | Gal4-VP16 ctr inactive | COUP-TFII conf inactive
CC(=O)NC(CC(=O)OCC(=O)c1c(N)n(CC(C)C)c(=O)n(C)c1=O)c1ccccc1 (configuration not stated)	none
COc1ccc(CN(C)C(=O)c2cccc(NC(=O)CC3SC(N4CCCCC4)=NC3=O)c2)c(OC)c1 (configuration not stated)	COUP-TFII inh 58 | Gal4-VP16 ctr inactive | COUP-TFII conf 44
C=C1C(=O)[C@]23C[C@H]1CCC2[C@@]1(C)C(C[C@@H]3O)[C@](C)(C(=O)OC)CC[C@@H]1OC(C)=O (some centres not stated)	COUP-TFII inh 49, LRH-1 inv ag 83, SRC2 inh 59 | Gal4-VP16 ctr 64 | COUP-TFII conf 52
CN1C(=O)C2(C(C#N)=C(N)N(c3cc(Cl)cc(Cl)c3)C3=C2C(=O)CC(C)(C)C3)c2ccccc21 (configuration not stated)	COUP-TFII inh 44 | Gal4-VP16 ctr inactive | COUP-TFII conf inactive
CC1(Cc2cccc(F)c2)C(=O)Nc2ccc(-c3cccnc3)cc21 (configuration not stated)	COUP-TFII inh 48 | Gal4-VP16 ctr inactive | COUP-TFII conf inactive
CC1CCc2nc(N)c(C#N)c(-c3cccnc3)c2C1 (configuration not stated)	COUP-TFII inh 52, NCOA1 inh 72, SRC3 inh 63 | Gal4-VP16 ctr 14 | COUP-TFII conf inactive
COc1cccc(CN(C)C(=O)c2cccc(S(=O)(=O)N3CCN(c4ccc(F)cc4)CC3)c2)c1OC	COUP-TFII inh 59 | Gal4-VP16 ctr inactive | COUP-TFII conf 39
COC(=O)[C@]12C[C@H](CC(=O)NCCCCc3ccccc3)C(=O)N(Cc3ccco3)C1=C[C@H](C(C)(C)C)O[C@@H]2C	none (no result: GalR3 antag, NCOA1 inh, SRC3 inh, LRH-1 inv ag)
Cc1nc2cc(N3CCN(C)CC3)c(NC(=O)Cc3ccccc3)cc2c(=O)n1Cc1ccccc1	COUP-TFII inh 49 | Gal4-VP16 ctr inactive | COUP-TFII conf inactive
Cc1ccc2[nH]c3c(N4CCc5ccccc5C4)ncnc3c2c1	COUP-TFII inh 60 | Gal4-VP16 ctr inactive | COUP-TFII conf 50
CCC1Sc2ccc(S(=O)(=O)Nc3ccc(OC)c(OC)c3)cc2NC1=O (configuration not stated)	COUP-TFII inh 52.0 | Gal4-VP16 ctr inactive | COUP-TFII conf inactive
Cc1cccc(-n2ncc3c(N(C)C4CCCCC4)ncnc32)c1	COUP-TFII inh 87.2, NCOA1 inh 81.2, SRC3 inh 81.3, LRH-1 inv ag 76.8, SRC2 inh 62.5 | Gal4-VP16 ctr 48.6 | COUP-TFII conf 92.3
CCOC(=O)CC[C@H]1CC[C@]2(CCCN(C(=O)c3ccco3)C2)O1	none (no result: GalR3 antag, NCOA1 inh, SRC3 inh, LRH-1 inv ag)
NC(=S)NNc1ccnc2cc(Cl)ccc12	none
Cc1nc(-c2cccc(NC(=O)c3ccco3)c2)cs1	none
Cc1c[nH]c2cccc(-c3ccc4c(c3)OCO4)c12	none (no result: GalR3 antag, NCOA1 inh, SRC3 inh, LRH-1 inv ag)
CCn1c(SCC(=O)c2[nH]c(C)c(C(C)=O)c2C)nnc1-c1cccs1	COUP-TFII inh 52 | Gal4-VP16 ctr inactive | COUP-TFII conf inactive
COC(=O)[C@]12C[C@H](CC(=O)N3CCCCC3)C(=O)N(CCC3=CCCCC3)C1=C[C@H](C(C)C)O[C@@H]2C1CC1	none (no result: GalR3 antag, NCOA1 inh, SRC3 inh, LRH-1 inv ag)
O=C1N(c2ccccc2)CC2C(c3ccccc3)C(c3ccccc3)N3CCCC123 (configuration not stated)	none (no result: GalR3 antag, NCOA1 inh, SRC3 inh, LRH-1 inv ag)
Cc1cc(NC(=O)COC(=O)CNS(=O)(=O)c2c(F)cc(F)cc2Br)no1	COUP-TFII inh 85.2 | Gal4-VP16 ctr inactive | COUP-TFII conf inactive
CN(C)CCN(Cc1ccccc1)S(=O)(=O)c1ccc(-c2ccc(=O)[nH]n2)s1	none
Cc1ccc(C(=O)Nc2ncc([N+](=O)[O-])s2)cc1	COUP-TFII inh 63.5, SRC2 inh 61.9 | Gal4-VP16 ctr inactive | COUP-TFII conf inactive
COc1cccc(/C=N/Nc2cc(-n3nc(C)cc3-c3ccccc3)ncn2)c1O	none
COc1cccc(CNc2nc(NCC3CC3)nc3ccsc23)c1	COUP-TFII inh 43.1 | Gal4-VP16 ctr inactive | COUP-TFII conf inactive
c1ccc2c(c1)[nH]c1c(N3CCCC3)ncnc12	COUP-TFII inh 44 | Gal4-VP16 ctr inactive | COUP-TFII conf inactive
Cc1csc(NC(=O)CCc2c(C)nc3cc(-c4ccc(Cl)cc4)nn3c2C)n1	COUP-TFII inh 49, SRC2 inh 66 | Gal4-VP16 ctr inactive | COUP-TFII conf inactive
O=C(CCc1ccccc1-c1ccccc1CCNC(=O)c1ccccc1)NCc1ccccc1	none (no result: GalR3 antag, NCOA1 inh, SRC3 inh, LRH-1 inv ag)
COc1cc(OC)cc(-c2cc3nc(C)c(CCC(=O)NCc4ccccc4)c(C)n3n2)c1	COUP-TFII inh 58, SRC2 inh 77 | Gal4-VP16 ctr 29 | COUP-TFII conf 47
COC(=O)[C@H](CC(C)C)N1Cc2nnn(Cc3ccccc3)c2-c2ccccc2S1(=O)=O	none (no result: GalR3 antag, NCOA1 inh, SRC3 inh, LRH-1 inv ag)
O=C(c1ccccc1)N1CCC(Oc2cccnc2)CC1	none (no result: GalR3 antag, NCOA1 inh, SRC3 inh, LRH-1 inv ag)
CCOC(=O)N1CCN(C(=O)CSCC(=O)Nc2nc(-c3ccc(-c4ccccc4)cc3)cs2)CC1	COUP-TFII inh 68 (no result: GalR3 antag) | Gal4-VP16 ctr inactive | COUP-TFII conf 71
CC1(C)CC(N2CCOCC2)=CC(=S)N1	none (no result: COUP-TFII inh, GalR3 antag, SRC2 inh)
CCN(CC)c1ccc(/C=C/c2ccc3ccc(OC)cc3[n+]2CC)cc1	COUP-TFII inh 51, LRH-1 inv ag 74 | Gal4-VP16 ctr 20 | COUP-TFII conf 67
COC(=O)C1=CO[C@@H](OC2OC(CO)C(O)C(O)C2O)[C@@H]2[C@@H](C)[C@@H](O)C[C@H]12 (some centres not stated)	none
O=C1C(N2CCOCC2)=C(n2nnc3ccccc32)C(=O)c2ccccc21	COUP-TFII inh 39, SRC2 inh 58 | Gal4-VP16 ctr 19 | COUP-TFII conf inactive
